# Results filed as inconclusive are left out. Entries that show only a call come without a potency. The source made the active and inactive calls. Calls follow the shape of the full dose curve.
# What was measured:
# [1] = Primary qHTS for Huh7 cytotoxicity: counterscreen for inhibitors of MERS-S pseudotyped particle cell entry (AID 1479147); conditions: cell viability read-out; series mostly up to 57.1 µM
# [2] = Primary qHTS for Vero E6 cytotoxicity: counterscreen for inhibitors of SARS-S pseudo-typed particle cell entry (AID 1479150); conditions: cell viability; series mostly up to 57.1 µM
# [3] = Primary qHTS for inhibitors of MERS-S pseudo-typed particle cell entry (AID 1479149); conditions: MERS-S pseudotyped particle entry, luciferase; series mostly up to 57.1 µM; also: nearly all actives have a fitted effect of over 60% in size; also: potency is read from the fitted curve at half-maximal effect
# [4] = Confirmatory qHTS for VERO E6 Cytotoxicity Assay: Counterscreen for SARS-CoV-2 CPE Assay (AID 1508605); conditions: cell viability luminescence; series mostly up to 20 µM; also: nearly all actives have a fitted effect of over 60% in size; also: potency is read from the fitted curve at half-maximal effect
# [5] = Confirmatory qHTS for activators (rescue) of SARS-CoV-2 Cytopathic Effect (CPE) (AID 1508606); conditions: Vero E6 SARS-CoV-2 CPE rescue, viability luminescence; series mostly up to 20 µM; also: nearly all actives have a fitted effect of over 70% in size; also: potency is read from the fitted curve at half-maximal effect
structure (smiles),measurement,setting,value
COc1ccc2c(c1)c(CC(=O)O)c(C)n2C(=O)c1ccc(Cl)cc1,Potency,[1],inactive
same,Potency,[2],inactive
CN(C)CCN1C(=O)c2ccccc2N(C)c2ccccc21,Potency,[1],inactive
same,Potency,[3],inactive
same,Potency,[2],inactive
COc1ccnc2c1CCCCC2S(=O)c1nc2ccccc2[nH]1 (stereo not given),Potency,[1],inactive
same,Potency,[3],inactive
same,Potency,[2],inactive
Cc1cc(C(C)(C)C)cc(C)c1CC1=NCCN1,Potency,[1],inactive
same,Potency,[3],inactive
same,Potency,[2],inactive
CN1[C@@H]2CC[C@H]1CC(OC(=O)c1c[nH]c3ccccc13)C2 (stereo not given in full),Potency,[1],inactive
same,Potency,[2],inactive
CC(=O)OCC(=O)Nc1cc(C#N)cc(NC(=O)COC(C)=O)c1Cl,Potency,[1],inactive
same,Potency,[3],inactive
same,Potency,[2],inactive
COC(=O)C1=C(C)NC(C)=C(C(=O)OC(C)(C)CN(C)CCC(c2ccccc2)c2ccccc2)C1c1cccc([N+](=O)[O-])c1 (stereo not given),Potency,[1],inactive
same,Potency,[2],inactive
CN(C)CCOC(c1ccccc1)c1ccc(Br)cc1 (stereo not given),Potency,[1],inactive
same,Potency,[3],inactive
same,Potency,[2],inactive
same,Potency,[4],inactive
COC(=O)C1=C(C)NC(C)=C(C(=O)OCCN2CCN(C(c3ccccc3)c3ccccc3)CC2)C1c1cccc([N+](=O)[O-])c1 (stereo not given),Potency,[1],inactive
same,Potency,[2],inactive
Clc1ccc(C(Cn2ccnc2)OCc2c(Cl)cccc2Cl)c(Cl)c1 (stereo not given),Potency,[1],inactive
same,Potency,[2],inactive
O=C(Nc1ccccc1)OCC(CN1CCCCC1)OC(=O)Nc1ccccc1 (stereo not given),Potency,[1],inactive
same,Potency,[2],inactive
CCN(CC)CCOC(=O)C1(c2ccccc2)CCCC1,Potency,[1],inactive
same,Potency,[2],inactive
CCCCN(CCCC)CC(O)c1cc(Cl)cc2c1-c1ccc(Cl)cc1/C2=C/c1ccc(Cl)cc1 (stereo not given),Potency,[1],inactive
same,Potency,[2],inactive
O=C(CCCN1CCN(c2ccc(F)cc2)CC1)NC1c2ccccc2CSc2ccccc21 (stereo not given),Potency,[1],inactive
same,Potency,[2],inactive
same,Potency,[4],inactive
same,Potency,[5],inactive
CN1CCCCC1CCN1c2ccccc2Sc2ccc(S(C)=O)cc21 (stereo not given),Potency,[1],inactive
same,Potency,[2],inactive
same,Potency,[4],inactive
NC(=NCCCCCCN=C(N)/N=C(\N)Nc1ccc(Cl)cc1)/N=C(\N)Nc1ccc(Cl)cc1,Potency,[1],inactive
same,Potency,[2],inactive
C#C[C@]1(OC(C)=O)CC[C@H]2[C@@H]3CCC4=C[C@@H](OC(C)=O)CC[C@@H]4[C@H]3CC[C@@]21C,Potency,[1],inactive
same,Potency,[2],inactive
CN(C)CCCOc1nn(Cc2ccccc2)c2ccccc12,Potency,[1],inactive
same,Potency,[2],inactive
CN(C)CCOc1ccccc1Cc1ccccc1,Potency,[1],inactive
same,Potency,[2],inactive
O[C@@H](COc1cccc2ncccc12)CN1CCN(C2c3ccccc3[C@@H]3[C@H](c4ccccc42)C3(F)F)CC1 (stereo not given in full),Potency,[1],inactive
same,Potency,[2],inactive
Cc1ccc(Cl)c(OCC(O)CNC(C)(C)C)c1 (stereo not given),Potency,[1],inactive
same,Potency,[2],inactive
CCCOC(C(=O)OC1CCN(C)CC1)(c1ccccc1)c1ccccc1,Potency,[1],inactive
same,Potency,[2],inactive
same,Potency,[4],inactive
CCCCCCCCCCCCCCCCCCOCC(O)CO (stereo not given),Potency,[1],inactive
same,Potency,[2],inactive
CN(C)CCCN1c2ccccc2Sc2ccccc21,Potency,[1],inactive
same,Potency,[2],inactive
same,Potency,[4],inactive
CN1CCC(OC(c2ccccc2)c2ccccc2)CC1,Potency,[1],inactive
same,Potency,[2],inactive
COc1ccc(CN2CCN(C(c3ccc(F)cc3)c3ccc(F)cc3)CC2)c(OC)c1OC,Potency,[1],inactive
same,Potency,[2],inactive
N#C/C(=C1/SC[C@@H](c2ccc(Cl)cc2Cl)S1)n1ccnc1,Potency,[1],inactive
same,Potency,[2],inactive
C=C1C[C@H]2[C@@H]3C=C(C)C4=CC(=O)CC[C@]4(C)[C@H]3CC[C@]2(C)[C@@]1(OC(C)=O)C(C)=O,Potency,[1],inactive
same,Potency,[2],inactive
Clc1ccc(Cn2c(CN3CCCC3)nc3ccccc32)cc1,Potency,[1],inactive
same,Potency,[2],inactive
CC(C)C[C@@H]1[C@H](c2ccccc2)OC(=O)N1CCCN1CCCCCC1,Potency,[1],inactive
same,Potency,[2],inactive
COC(=O)[C@H]1[C@H]2C[C@@H]3c4[nH]c5cc(OC)ccc5c4CCN3C[C@H]2C[C@@H](OC(=O)/C=C/c2ccc(O)c(OC)c2)[C@@H]1OC,Potency,[1],inactive
same,Potency,[2],inactive
same,Potency,[4],inactive
same,Potency,[5],12.6 µM (active)
CN1CC(=O)N2[C@H](c3ccc4c(c3)OCO4)c3[nH]c4ccccc4c3C[C@@H]2C1=O,Potency,[1],inactive
same,Potency,[2],inactive
CC1(C)CCC(C)(C)c2cc(NC(=O)c3ccc(C(=O)O)cc3)ccc21,Potency,[1],inactive
same,Potency,[2],inactive
OC(CCCN1CCCCC1)(c1ccccc1)c1ccccc1,Potency,[1],inactive
same,Potency,[2],inactive
CO[C@@H]1[C@@H](O[C@@H]2O[C@H](C)[C@@H](O[C@H]3C[C@@](C)(O)[C@@H](O)[C@H](C)O3)[C@H](N(C)C)[C@H]2O)[C@@H](CC=O)C[C@@H](C)[C@@H](O[C@@H]2CC[C@H](N(C)C)[C@@H](C)O2)/C=C/C=C/C[C@@H](C)OC(=O)C[C@H]1OC(C)=O,Potency,[1],inactive
same,Potency,[2],inactive
same,Potency,[4],inactive
CC(=O)c1ccc2c(c1)N(CCCN(C)C)c1ccccc1S2,Potency,[1],inactive
same,Potency,[2],inactive
Clc1ccc2c(c1)CCc1cccnc1C2=C1CCNCC1,Potency,[1],inactive
same,Potency,[2],inactive
same,Potency,[4],inactive
CC/C(=C(/CC)c1ccc(O)cc1)c1ccc(O)cc1,Potency,[1],inactive
same,Potency,[2],inactive
COCCOC(=O)C1=C(C)NC(C)=C(C(=O)OC/C=C/c2ccccc2)C1c1cccc([N+](=O)[O-])c1 (stereo not given),Potency,[1],inactive
same,Potency,[2],inactive
C[C@@H](CN(C)C)CN1c2ccccc2Sc2ccccc21,Potency,[1],inactive
same,Potency,[2],inactive
same,Potency,[4],inactive
COc1cccc(CCc2ccccc2OCC(CN(C)C)OC(=O)CCC(=O)O)c1 (stereo not given),Potency,[1],inactive
same,Potency,[2],inactive
same,Potency,[4],inactive
CC(=O)O[C@]1(C(C)=O)CC[C@H]2[C@@H]3C=C(Cl)C4=CC(=O)CC[C@]4(C)[C@H]3CC[C@@]21C,Potency,[1],inactive
same,Potency,[2],inactive
CCN(CC)CCOCCOC(=O)C1(c2ccccc2)CCCC1,Potency,[1],inactive
same,Potency,[2],inactive
CC(C)(C)c1ccc(C(=O)CCCN2CCC(OC(c3ccccc3)c3ccccc3)CC2)cc1,Potency,[1],inactive
same,Potency,[2],inactive
O=C(NCC1CN(c2ccc(N3CCOCC3=O)cc2)C(=O)O1)c1ccc(Cl)s1 (stereo not given),Potency,[1],inactive
same,Potency,[2],inactive
c1ccc(CNCCNCc2ccccc2)cc1,Potency,[1],inactive
same,Potency,[2],inactive
CCCCCCCCCCCCCCCC[N+](C)(C)CCN(Cc1ccc(OC)cc1)c1ncccn1,Potency,[3],10 µM (active)
O=C1NC2CCCCN2C12CCN(CCCN1c3ccccc3CCc3ccc(Cl)cc31)CC2 (stereo not given),Potency,[3],12.6 µM (active)
same,Potency,[2],inactive
O=C1NCCN1CCN1CCC(c2cn(-c3ccc(F)cc3)c3ccc(Cl)cc23)CC1,Potency,[3],8.91 µM (active)
CCCN(CCC)C(=O)C(CCC(=O)OCCCN1CCN(CCOC(=O)Cc2c(C)n(C(=O)c3ccc(Cl)cc3)c3ccc(OC)cc23)CC1)NC(=O)c1ccccc1 (stereo not given),Potency,[1],inactive
same,Potency,[2],inactive
same,Potency,[4],inactive
same,Potency,[5],10 µM (active)
NC(=O)C1(N2CCCCC2)CCN(CCCN2c3ccccc3CCc3ccc(Cl)cc32)CC1,Potency,[3],12.6 µM (active)
CCN(CC)CCNc1ccc(CO)c2sc3ccccc3c(=O)c12,Potency,[4],10 µM (active)
same,Potency,[5],inactive
O=c1[nH]c2ccccc2n1CCCN1CCN(C(c2ccccc2)c2ccccc2)CC1,Potency,[1],inactive
same,Potency,[2],inactive
same,Potency,[5],11.2 µM (active)
CC(C)OC(=O)C(C(=O)OC(C)C)=C1SC=CS1,Potency,[3],inactive
same,Potency,[2],inactive
Fc1ccc(C(c2ccc(F)cc2)N2CCN(C/C=C/c3ccccc3)CC2)cc1,Potency,[1],inactive
same,Potency,[2],inactive
same,Potency,[4],inactive
same,Potency,[5],11.2 µM (active)
CC(=O)c1ccc2c(c1)N(CCCN1CCC(CCO)CC1)c1ccccc1S2,Potency,[1],inactive
same,Potency,[2],inactive
same,Potency,[4],inactive
same,Potency,[5],11.2 µM (active)
CCN(CC)CCOc1ccc2c(c1)C(=O)c1cc(OCCN(CC)CC)ccc1-2,Potency,[4],11.2 µM (active)
CN(C)CCCN1c2ccccc2Sc2ccc(C(F)(F)F)cc21,Potency,[5],10 µM (active)
NC(N)=N/N=C/c1c(Cl)cccc1Cl,Potency,[2],inactive
CCCCN(CCCC)CCC(O)c1cc2c(Cl)cc(Cl)cc2c2cc(C(F)(F)F)ccc12 (stereo not given),Potency,[1],inactive
same,Potency,[2],inactive
same,Potency,[5],3.55 µM (active)
CN1CCN(CCCN2c3ccccc3Sc3ccc(S(=O)(=O)N(C)C)cc32)CC1,Potency,[4],inactive
CCN(CC)CCOc1ccc(/C(=C(\Cl)c2ccccc2)c2ccccc2)cc1,Potency,[2],inactive
COc1cc(N)c(Cl)cc1C(=O)NC1CCN(CCCOc2ccc(F)cc2)CC1OC (stereo not given),Potency,[2],inactive
CCCCOc1ccc(C(=O)CCN2CCCCC2)cc1,Potency,[2],inactive
CC(C)COCC(CN(Cc1ccccc1)c1ccccc1)N1CCCC1 (stereo not given),Potency,[3],8.91 µM (active)
same,Potency,[2],inactive
same,Potency,[4],inactive
same,Potency,[5],11.2 µM (active)
COc1ccc(CCN2CCC(Nc3nc4ccccc4n3Cc3ccc(F)cc3)CC2)cc1,Potency,[3],12.6 µM (active)
c1ccc(-c2ccc(C(c3ccccc3)n3ccnc3)cc2)cc1 (stereo not given),Potency,[1],inactive
same,Potency,[4],inactive
